Results reported in PubChem BioAssay (NCATS).
Records with an inconclusive call do not appear. Where a call stands in place of a potency, no number is given. Activity calls are given as the source filed them. Calls follow the shape of the dose curve; as a rule, active = well fitted curve in the direction sought with a large enough effect in the repeat runs; inconclusive = weak or mixed curves; inactive = no such curve, though single readings can be large; an effect the other way counts as inactive or inconclusive.

assay: qHTS assay for small molecule agonists of the antioxidant response element (ARE) signaling pathway measured by Nrf2-dependant transcriptional activity (AID 720636); settings: ARE-luc HepG2, Nrf2 luciferase reporter, 16 h; series mostly up to 92.4 µM;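 also: HepG2 cells with an ARE-driven luciferase reporter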
Summary of the method: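 HepG2 ARE-luc reporter line, 1% dialyzed FBS; 6 hr attachment at 37 C, compound pinned in, 16 hr at 37 C/5% CO2; ONE-Glo, 30 min RT, luminescence read.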

SMILES	Potency
CC/C(=C(/CC)c1ccc(O)cc1)c1ccc(O)cc1	inactive
C[C@H]1C[C@H]2[C@@H]3CCC4=CC(=O)C=C[C@]4(C)[C@@]3(Cl)[C@@H](O)C[C@]2(C)[C@@]1(O)C(=O)CO	inactive
O=c1ccc2ccccc2o1	inactive
CC(O)(P(=O)(O)O)P(=O)(O)O	inactive
C=CCc1ccc(O)c(OC)c1	inactive
CC(O)C(=O)O (stereo not given)	inactive
CCCCCCc1ccc(O)cc1O	inactive
CN(C)/N=N/c1nc[nH]c1C(N)=O	inactive
Cc1cc(=O)n(-c2ccccc2)n1C	inactive
Oc1c(Cl)cc(Cl)cc1Sc1cc(Cl)cc(Cl)c1O	inactive
Nc1ccc(C(=O)O)cc1	inactive

assay: qHTS assay for small molecule antagonists of the retinoid-related orphan receptor gamma (ROR-gamma) signaling pathway - cell viability counter screen (AID 720652); settings: RORgamma reporter cell line viability counter screen; series mostly up to 92.2 µM;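 also: compound exposure lasted 16 hr before ATP read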; also: potency is read from the fitted curve at half-maximal effect
Summary of the method: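 Luminescence from CellTiter-Glo after 30 min at room temperature reported cellular ATP as the cytotoxicity measure. Cells were the CHO reporter line with doxycycline-induced ROR-gamma expression, exposed to compound for 16 hr at 37 C.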

SMILES	Potency
C=C(CC)C(=O)c1ccc(OCC(=O)O)c(Cl)c1Cl	inactive
COc1cccc2c1C(=O)c1c(O)c3c(c(O)c1C2=O)C[C@@](O)(C(C)=O)C[C@@H]3O[C@H]1C[C@H](N)[C@H](O)[C@H](C)O1	13.3 µM (active)
O=c1ccc2ccccc2o1	inactive
C=CCc1ccc(O)c(OC)c1	inactive
CC(O)C(=O)O (stereo not given)	inactive
CC(C)(C)CC(C)(C)c1ccc(OCCOCC[N+](C)(C)Cc2ccccc2)cc1	inactive
CN(C)/N=N/c1nc[nH]c1C(N)=O	inactive
Oc1c(Cl)cc(Cl)cc1Sc1cc(Cl)cc(Cl)c1O	inactive
Nc1ccc(C(=O)O)cc1	inactive
